# According to ChEMBL document CHEMBL3988442, “University of Dundee, Small-Polar-MMV Screening Library” (2021):
# For some of these results: Entries with a potency or affinity are not part of this list.
# Columns and labels:
# Parameters in all cases: scale not given: direction of the effect not stated beside the values
# [1] = molecular target: Protein translocase subunit SecA (Escherichia coli (strain K12)) (UniProt P10408); assay: Assay to Identify E. coli SecA ATPase Inhibitors; type: functional; conditions: 30 µM
# [2] = molecular target: T1, Ubiquitin-activating enzyme e1, putative (Leishmania donovani (strain BPK282A1)) (UniProt E9BSI1); assay: Leishmania donovani Ubiquitin Activating Enzyme (LdE1); type: functional; conditions: 30 µM
# T1 sequence (whole entry): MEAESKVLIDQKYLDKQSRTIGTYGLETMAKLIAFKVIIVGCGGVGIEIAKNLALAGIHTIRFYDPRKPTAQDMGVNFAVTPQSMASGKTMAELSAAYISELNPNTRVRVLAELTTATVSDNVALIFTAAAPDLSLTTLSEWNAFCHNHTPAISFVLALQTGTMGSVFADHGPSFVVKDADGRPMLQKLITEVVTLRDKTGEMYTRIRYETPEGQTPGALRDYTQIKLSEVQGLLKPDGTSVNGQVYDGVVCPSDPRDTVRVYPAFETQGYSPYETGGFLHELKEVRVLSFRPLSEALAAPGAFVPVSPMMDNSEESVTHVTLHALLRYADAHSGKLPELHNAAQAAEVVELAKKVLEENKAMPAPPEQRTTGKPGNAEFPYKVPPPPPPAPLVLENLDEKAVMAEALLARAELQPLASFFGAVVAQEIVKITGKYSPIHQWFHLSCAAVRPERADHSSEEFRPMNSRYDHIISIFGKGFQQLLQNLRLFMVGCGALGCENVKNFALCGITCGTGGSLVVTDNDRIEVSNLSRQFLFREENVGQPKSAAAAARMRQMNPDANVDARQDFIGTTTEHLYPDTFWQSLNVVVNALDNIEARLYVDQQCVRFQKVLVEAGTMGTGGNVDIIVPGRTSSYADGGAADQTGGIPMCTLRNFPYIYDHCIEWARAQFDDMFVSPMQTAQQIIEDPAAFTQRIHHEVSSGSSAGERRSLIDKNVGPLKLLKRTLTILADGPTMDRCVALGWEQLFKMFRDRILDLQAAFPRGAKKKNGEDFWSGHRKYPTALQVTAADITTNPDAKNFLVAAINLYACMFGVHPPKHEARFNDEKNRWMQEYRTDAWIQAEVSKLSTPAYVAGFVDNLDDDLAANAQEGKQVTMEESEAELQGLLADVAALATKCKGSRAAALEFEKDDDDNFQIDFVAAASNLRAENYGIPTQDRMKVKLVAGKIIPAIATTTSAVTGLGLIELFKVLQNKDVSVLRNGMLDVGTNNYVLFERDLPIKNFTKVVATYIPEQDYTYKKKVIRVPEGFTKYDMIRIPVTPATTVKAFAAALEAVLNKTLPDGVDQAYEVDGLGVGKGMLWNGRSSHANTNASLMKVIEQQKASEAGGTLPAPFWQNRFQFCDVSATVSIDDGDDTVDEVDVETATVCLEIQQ
# [3] = molecular target: AMP-activated protein kinase, AMPK (Homo sapiens) (UniProt P54646+O43741+P54619+Q9UGJ0+Q9Y478+Q13131+Q9UGI9); assay: AMP-dependent Kinase enzyme assay. An in vitro enzyme assay that detects ADP turnover that is directly proportional to AMPK activity. This uses naive AMPK that is activated during the assay with MK-8722; type: functional; conditions: 30 µM
# [4] = molecular target: Sialic acid-binding Ig-like lectin 9 (Homo sapiens) (UniProt Q9Y336); assay: Hs-Siglec9 ALPHAscreen SOP 20170721; conditions: 10 µM
# Trypanosoma cruzi = assay: Trypanosoma cruzi phosphomannomutase and mannose-1-phosphate guanylyltransferase assay; type: functional; conditions: 10 µM
# [5] = molecular target: T2, Arginase-2, mitochondrial (Homo sapiens) (UniProt P78540); assay: in vitro enzyme assay to detect the production of urea directly proportional to the activity of Arginase II; type: functional; conditions: 33.3 µM; note: in the data most compounds retested in dose-response had high values
# T2 sequence (whole entry): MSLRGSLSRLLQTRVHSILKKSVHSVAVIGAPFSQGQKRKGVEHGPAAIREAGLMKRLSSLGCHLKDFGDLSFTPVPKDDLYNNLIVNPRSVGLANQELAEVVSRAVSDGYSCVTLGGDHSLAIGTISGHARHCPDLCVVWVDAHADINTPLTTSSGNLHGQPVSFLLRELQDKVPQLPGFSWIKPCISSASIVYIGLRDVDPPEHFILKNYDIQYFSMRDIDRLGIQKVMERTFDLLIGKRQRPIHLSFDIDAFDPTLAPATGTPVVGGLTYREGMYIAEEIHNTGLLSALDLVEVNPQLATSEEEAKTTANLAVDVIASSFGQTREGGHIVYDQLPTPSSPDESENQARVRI
# [6] = molecular target: T3, Proteasome subunit beta (Trypanosoma cruzi) (UniProt O96673); assay: Trypanosoma cruzi proteasome chymotrypsin-like activity (TcProtChymo) assay.; note: in the data most compounds retested in dose-response had high values; type: functional; conditions: 9.37 µM
# T3 sequence (whole entry): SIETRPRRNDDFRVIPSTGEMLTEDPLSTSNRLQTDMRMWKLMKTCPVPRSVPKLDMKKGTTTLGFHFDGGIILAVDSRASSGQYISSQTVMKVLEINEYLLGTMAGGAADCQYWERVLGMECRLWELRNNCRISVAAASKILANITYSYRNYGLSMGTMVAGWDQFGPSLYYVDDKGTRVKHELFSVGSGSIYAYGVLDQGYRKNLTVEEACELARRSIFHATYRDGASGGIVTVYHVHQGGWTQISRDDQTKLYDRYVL
# Homo sapiens = species: Homo sapiens; assay: To identify inhibition of the IFN signalling (Jak-Stat) pathway via expression of an eGFP reporter gene under the control of an IFN-stimulated response element (ISRE) containing MxA promoter.; type: functional; conditions: 30 µM
# [7] = molecular target: T4, Tyrosyl-tRNA synthetase, putative (Trypanosoma cruzi (strain CL Brener)) (UniProt Q4DSP6); assay: Trypanosoma cruzi tyrosyl tRNA synthetase (TcYRS) _High Tyrosine SOP; type: functional; conditions: 30 µM; note: in the data most compounds retested in dose-response had high values
# T4 sequence (whole entry): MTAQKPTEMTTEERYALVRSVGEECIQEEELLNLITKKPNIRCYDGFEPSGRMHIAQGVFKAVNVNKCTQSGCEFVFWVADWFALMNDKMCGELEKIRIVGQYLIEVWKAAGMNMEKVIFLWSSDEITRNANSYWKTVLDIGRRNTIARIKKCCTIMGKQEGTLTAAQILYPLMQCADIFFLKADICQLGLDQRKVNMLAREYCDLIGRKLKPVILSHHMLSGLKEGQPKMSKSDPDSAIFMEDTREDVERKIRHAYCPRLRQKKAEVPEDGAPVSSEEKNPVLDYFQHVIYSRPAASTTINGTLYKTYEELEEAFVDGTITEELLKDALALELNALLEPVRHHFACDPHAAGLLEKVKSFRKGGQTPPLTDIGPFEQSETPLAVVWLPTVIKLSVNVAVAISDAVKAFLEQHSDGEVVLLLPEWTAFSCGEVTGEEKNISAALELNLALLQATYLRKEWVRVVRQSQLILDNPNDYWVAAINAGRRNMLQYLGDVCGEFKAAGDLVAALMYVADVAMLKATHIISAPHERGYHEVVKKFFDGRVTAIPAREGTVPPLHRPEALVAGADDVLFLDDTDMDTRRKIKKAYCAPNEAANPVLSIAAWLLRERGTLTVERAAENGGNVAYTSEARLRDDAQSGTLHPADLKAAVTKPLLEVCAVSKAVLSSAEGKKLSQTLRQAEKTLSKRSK
# [8] = molecular target: T4, Tyrosyl-tRNA synthetase, putative (Trypanosoma cruzi (strain CL Brener)); assay: Trypanosoma cruzi tyrosyl tRNA synthetase (TcYRS) SOP; type: functional; conditions: 30 µM
# [9] = molecular target: Chromo domain-containing protein 1 (Saccharomyces cerevisiae (strain ATCC 204508 / S288c) (Baker's yeast)) (UniProt P32657); assay: ScCHD-1 Enzyme Inhibition Assay; type: functional; conditions: 30 µM; note: in the data most compounds retested in dose-response had high values
# Sequence of Chromo domain-containing protein 1 (Saccharomyces cerevisiae (strain ATCC 204508 / S288c) (Baker's yeast)) (P32657 whole entry, the tested form may be a part): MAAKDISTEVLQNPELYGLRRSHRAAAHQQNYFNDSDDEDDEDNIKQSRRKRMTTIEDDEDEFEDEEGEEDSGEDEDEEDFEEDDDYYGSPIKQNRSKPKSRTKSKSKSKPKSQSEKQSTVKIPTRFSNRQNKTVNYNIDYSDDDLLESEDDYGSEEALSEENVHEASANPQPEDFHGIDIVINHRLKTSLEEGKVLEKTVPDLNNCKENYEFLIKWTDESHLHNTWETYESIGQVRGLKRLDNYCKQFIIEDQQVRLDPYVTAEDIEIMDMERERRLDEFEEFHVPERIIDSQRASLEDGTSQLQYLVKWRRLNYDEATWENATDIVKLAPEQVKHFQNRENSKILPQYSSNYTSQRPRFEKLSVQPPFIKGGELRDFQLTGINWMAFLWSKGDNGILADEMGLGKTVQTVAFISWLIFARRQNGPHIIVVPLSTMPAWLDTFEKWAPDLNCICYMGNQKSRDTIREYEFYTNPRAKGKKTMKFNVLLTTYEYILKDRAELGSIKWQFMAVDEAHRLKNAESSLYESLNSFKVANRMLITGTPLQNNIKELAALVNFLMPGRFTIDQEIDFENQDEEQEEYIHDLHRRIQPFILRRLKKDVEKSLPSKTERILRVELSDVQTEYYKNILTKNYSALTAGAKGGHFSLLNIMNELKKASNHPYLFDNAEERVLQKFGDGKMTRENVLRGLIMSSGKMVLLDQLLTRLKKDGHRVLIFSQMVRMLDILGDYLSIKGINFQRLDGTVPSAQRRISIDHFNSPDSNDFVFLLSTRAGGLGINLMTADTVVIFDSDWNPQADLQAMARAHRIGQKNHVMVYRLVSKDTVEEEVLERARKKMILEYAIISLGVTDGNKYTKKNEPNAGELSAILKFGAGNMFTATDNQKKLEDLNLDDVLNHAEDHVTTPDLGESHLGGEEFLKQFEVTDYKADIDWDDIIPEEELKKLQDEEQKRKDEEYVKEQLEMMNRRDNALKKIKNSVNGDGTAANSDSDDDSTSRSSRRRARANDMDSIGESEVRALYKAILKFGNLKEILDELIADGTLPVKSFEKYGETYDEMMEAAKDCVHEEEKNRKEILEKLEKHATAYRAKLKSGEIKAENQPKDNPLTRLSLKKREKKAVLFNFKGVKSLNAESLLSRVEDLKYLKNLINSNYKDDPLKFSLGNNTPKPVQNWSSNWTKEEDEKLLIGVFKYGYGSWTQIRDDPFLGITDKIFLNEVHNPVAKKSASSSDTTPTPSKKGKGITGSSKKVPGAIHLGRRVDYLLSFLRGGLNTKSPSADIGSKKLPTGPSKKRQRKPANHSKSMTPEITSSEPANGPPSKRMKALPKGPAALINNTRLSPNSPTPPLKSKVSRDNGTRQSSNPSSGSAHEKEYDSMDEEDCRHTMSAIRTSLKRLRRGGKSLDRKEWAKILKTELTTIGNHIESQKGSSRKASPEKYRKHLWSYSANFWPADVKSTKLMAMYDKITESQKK
# Sequence of Protein translocase subunit SecA (Escherichia coli (strain K12)) (P10408 whole entry): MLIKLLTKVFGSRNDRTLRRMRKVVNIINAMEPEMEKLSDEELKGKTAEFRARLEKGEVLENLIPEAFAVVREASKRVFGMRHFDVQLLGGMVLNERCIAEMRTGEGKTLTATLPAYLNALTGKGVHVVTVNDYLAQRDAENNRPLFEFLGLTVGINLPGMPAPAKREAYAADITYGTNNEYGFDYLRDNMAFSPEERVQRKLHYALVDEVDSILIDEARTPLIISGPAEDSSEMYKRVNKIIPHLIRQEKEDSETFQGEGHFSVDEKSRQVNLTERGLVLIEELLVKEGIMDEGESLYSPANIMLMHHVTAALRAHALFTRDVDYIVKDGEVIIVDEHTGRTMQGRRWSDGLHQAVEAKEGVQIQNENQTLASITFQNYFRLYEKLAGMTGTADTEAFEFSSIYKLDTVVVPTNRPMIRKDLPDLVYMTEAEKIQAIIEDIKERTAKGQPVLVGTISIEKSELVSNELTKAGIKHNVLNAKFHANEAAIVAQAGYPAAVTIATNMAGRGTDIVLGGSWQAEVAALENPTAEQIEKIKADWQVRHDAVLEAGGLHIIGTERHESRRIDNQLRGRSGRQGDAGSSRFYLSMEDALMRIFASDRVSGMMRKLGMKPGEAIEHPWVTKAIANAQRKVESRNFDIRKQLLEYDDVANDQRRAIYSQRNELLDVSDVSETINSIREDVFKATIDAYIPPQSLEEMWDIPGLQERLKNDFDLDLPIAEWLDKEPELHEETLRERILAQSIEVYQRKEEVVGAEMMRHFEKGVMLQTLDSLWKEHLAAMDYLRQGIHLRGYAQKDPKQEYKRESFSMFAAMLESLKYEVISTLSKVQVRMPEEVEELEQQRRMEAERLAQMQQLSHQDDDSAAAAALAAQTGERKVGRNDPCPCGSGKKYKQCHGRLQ
# Sequence of Sialic acid-binding Ig-like lectin 9 (Homo sapiens) (Q9Y336 whole entry): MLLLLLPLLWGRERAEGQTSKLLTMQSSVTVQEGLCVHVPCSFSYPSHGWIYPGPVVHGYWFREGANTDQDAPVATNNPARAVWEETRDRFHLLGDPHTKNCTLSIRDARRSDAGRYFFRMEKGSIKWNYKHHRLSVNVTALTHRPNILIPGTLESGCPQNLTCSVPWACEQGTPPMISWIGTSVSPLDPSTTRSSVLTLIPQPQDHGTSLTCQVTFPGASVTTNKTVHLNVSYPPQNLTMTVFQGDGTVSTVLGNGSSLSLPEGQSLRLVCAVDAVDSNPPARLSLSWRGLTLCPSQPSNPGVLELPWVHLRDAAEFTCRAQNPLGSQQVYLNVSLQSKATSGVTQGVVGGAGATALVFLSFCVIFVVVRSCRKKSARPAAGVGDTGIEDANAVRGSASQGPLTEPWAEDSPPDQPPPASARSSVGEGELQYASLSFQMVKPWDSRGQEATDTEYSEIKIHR
SMILES,Percent Effect [1] [%],Percent Effect [2] [%],Percent Effect [3] [%],Percent Effect [4] [%],Percent Effect (Trypanosoma cruzi) [%],Percent Effect [5] [%],Percent Effect [6] [%],Percent Effect (Homo sapiens) [%],Percent Effect [7] [%],Percent Effect [8] [%],Percent Effect [9] [%]
CC(O)CN1CCC(CNCc2ccc(S(C)(=O)=O)cc2)CC1 (stereo not drawn),-2,19.2,-8.77,13.4,2.15,8.64,24.5,5.76,4.3,15,-7.9
C[C@H](O)CNC(=O)c1cnc(-c2ccccc2)nc1O,-3.97,10.8,-6.61,24.9,4.83,19.1,11.7,-5.82,2.65,17.1,-9.28
O=C(CCc1cscn1)N1CCCC1c1noc(C2CC2)n1 (stereo not drawn),-5.78,16.2,-11.8,6.15,-1.42,-2,11.3,6.02,12.3,16.1,-5.15
Cc1cc(C)c2c(c1)C1(CC(=O)Nc3c1cnn3C(C)C)C(=O)N2 (stereo not drawn),0.0889,4,4.34,1.54,0.982,-6.16,8.87,21.1,3.17,2.56,-5.39
O=C(CCc1cscn1)N1CCCC(c2ccn[nH]2)C1 (stereo not drawn),-3.73,-5.2,4.11,6.88,-2.62,1.07,5.91,15.7,2.91,0,-3.79
CC1(C(=O)N2CCOCC2)CN(Cc2ccccn2)CCO1 (stereo not drawn),-7.59,1.35,-5.87,-5.46,-4.35,-5.8,9.52,24.2,1.07,-3.9,6.62
Cc1cc(-c2cnc(NC3CC3)nc2-c2ccc(C)o2)on1,-1.85,13.3,55.8,7.93,3.54,-0.233,2.56,20.4,2.13,14.1,-7.02
O=C(c1ccc2c(c1)COC2)N1CCN(CC2CC2)CC1,-2.51,5.06,-1.47,8.43,-0.283,-1.52,-2.21,0.542,4.43,-1.27,1.49
